Experimental data published in PubChem BioAssay (NCI).
This is part of a sample that, as a whole, favours compounds with a hit. Of some 79,000 tested, about 15% had one in any assay. Rule as the data show it: active = growth inhibition above about 70%; inactive = the rest.

Experiments:
[1] = NCI Yeast Anticancer Drug Screen. Data for the rad50 strain (AID 155);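 also: 0% = growth of vehicle-only cultures of the same strain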; details: S. cerevisiae rad50 strain growth inhibition; at 50.0 µM; active compounds read high
Procedure, shortened: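 Compounds were tested on a yeast strain with an engineered DNA damage repair alteration; the reported value is growth inhibition normalised to vehicle treatment.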

[2] = NCI Yeast Anticancer Drug Screen. Data for the mec2-1 strain (AID 157); details: S. cerevisiae mec2-1 strain, at 50.0 µM, active compounds read high
Procedure, shortened: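 Vehicle-treated cultures served as reference for growth inhibition of compound-exposed mec2-1 yeast.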

[3] = NCI Yeast Anticancer Drug Screen. Data for the sgs1 mgt1 strain (AID 161);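 also: 0% = growth of cultures given vehicle only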; details: S. cerevisiae sgs1 mgt1 strain, at 50.0 µM, active compounds read high
Procedure, shortened: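 Mutant yeast exposed to compound; growth scored against vehicle-only wells.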

[4] = NCI Yeast Anticancer Drug Screen. Data for the cln2 rad14 strain (AID 165);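 also: 0% = growth equal to vehicle treated cultures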; details: S. cerevisiae cln2 rad14 strain, at 50.0 µM, active compounds read high
Procedure, shortened: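 Each compound was tested on cln2 rad14 yeast. Inhibition of growth was calculated against vehicle-exposed controls.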

[5] = NCI Yeast Anticancer Drug Screen. Data for the bub3 strain (AID 167); details: S. cerevisiae bub3 mutant strain, at 50.0 µM, active compounds read high
Procedure, shortened: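 Growth of a checkpoint-deficient yeast mutant is measured after compound exposure. Values represent inhibition relative to vehicle.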

[6] = NCI Yeast Anticancer Drug Screen. Data for the mlh1 rad18 strain (AID 175); details: S. cerevisiae mlh1 rad18 strain growth inhibition; at 50.0 µM; active compounds read high
Procedure, shortened: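 Vehicle-treated cultures served as the reference for growth inhibition in a yeast strain carrying DNA damage repair alterations exposed to each compound.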

Measured: growth inhibition

CN(C)/N=C\c1ccc([N+](C)(C)C)cc1
inactive: [1] -20.4% | [2] -25.1% | [3] 7.05% | [4] -19.9% | [5] 32.8% | [6] -44.7%

Clc1cnnc(Cl)c1N/N=C/c1ccco1
inactive: [1] 11.6% | [2] -0.05% | [3] 13% | [4] -43.2% | [5] -6.7% | [6] -7.55%

CC1=NN(C(=O)Cc2ccccc2)C(=O)/C1=C\c1ccccc1O
inactive: [1] -10.1% | [2] -39% | [3] -43.2% | [4] -5.7% | [5] -26.2% | [6] -39.9%

COc1ccc2c3c([nH]c2c1)C1CC2C(CC(O)C(OC)C2C(=O)O)CN1CC3 (stereo unspecified)
inactive: [1] -6.35% | [2] -23.7% | [3] -1.75% | [4] 15.2% | [5] 0.15% | [6] -4.9%

O=C(Cc1ccccc1)NCc1ccc(Cl)cc1
inactive: [1] 3.75% | [2] 18.2% | [3] 34.1% | [4] -5.7% | [5] 41.1% | [6] 27.4%

O=C1OC[C@H]2[C@@H]1[C@H]1O[C@@H]2C2=C(CCC2)C1=O
inactive: [1] -27.4% | [2] -38.8% | [3] -43.5% | [4] -19.7% | [5] -30.9% | [6] -51.3%

C=CCC(c1ccccc1)(c1ccccc1)c1ccccc1
inactive: [1] -3.35% | [2] 5.25% | [3] 3.65% | [4] 3.55% | [5] 7.25% | [6] 8.25%

NC(=S)c1cccc(C(N)=S)n1
inactive: [1] 18.7% | [2] 19.9% | [3] 23.9% | [4] -27.9% | [5] 22.6% | [6] 26.6%

Cc1ccc(NC(=O)CCCC(=O)C(C#N)c2nc3ccccc3s2)cc1C (stereo unspecified)
inactive: [1] 10.9% | [2] 14.6% | [3] -9.8% | [4] 0.7% | [5] -7.35% | [6] 15.1%

CC(=O)N1CCC23C(=O)CC4C(=CCOC5CC(=O)N(c6ccccc62)C3C54)C1 (stereo unspecified)
inactive: [1] -19.1% | [2] -23.9% | [3] -4.5% | [4] 8.9% | [5] 3.55% | [6] -4.8%

Nc1ccc(S(=O)(=O)O)cc1Cl
inactive: [1] -12.5% | [2] -12% | [3] -5.25% | [4] -9.9% | [5] -10.4% | [6] -3.5%

NC(N)=NS(=O)(=O)c1ccc(Nc2c3ccccc3nc3c(C(=O)NNCCO)cccc23)cc1
inactive: [1] -10.1% | [2] -2.85% | [3] 25.6% | [4] -7.7% | [5] 15.9% | [6] -1.65%

CC(=O)OCC(C)CCC(C)COC(C)=O (stereo unspecified)
inactive: [1] -22.2% | [2] -9.4% | [3] -21.8% | [4] -11.4% | [5] 0.45% | [6] -31.6%

C=C(C)c1nc(N)nc(-c2cccc(-c3nc(N)nc(C(=C)C)n3)c2)n1
inactive: [1] -8.2% | [2] -8.35% | [3] 0.2% | [4] -67.6% | [5] -11% | [6] -0.8%

Cn1c(CBr)nc2c1C(=O)c1nc[nH]c(=O)c1C2=O
inactive: [1] 32% | [2] 0.55% | [3] 37.6% | [4] 11.8% | [5] 3.4% | [6] 31.6%

Cc1ccccc1/C=C/C(=O)O
inactive: [1] -0.4% | [2] -9.95% | [3] -0.45% | [4] -13.6% | [5] -24.4% | [6] -12.7%

CCN(CC)CCC(=O)N1C/C(=C/c2ccccc2)C(=O)/C(=C\c2ccccc2)C1
inactive: [1] 47.4% | [2] 37.9% | [3] 12.8% | [4] 30.6% | [5] 13.2% | [6] 2.7%

CCO[C@@H]1C2C=CC(C2)[C@H]1[N+](=O)[O-] (stereo partly specified)
inactive: [1] -11.8% | [2] 12.2% | [3] -5.65% | [4] 15.4% | [5] 3.05% | [6] -5.4%

c1ccc(-c2cc(-c3cc(-c4ccccc4)n(-c4ccccc4)n3)nn2-c2ccccc2)cc1
inactive: [1] -2.9% | [2] -13.2% | [3] -19.3% | [4] -2.55% | [5] -14% | [6] -38.3%

COc1ccc(Cl)[n+]([O-])n1
inactive: [1] -20.3% | [2] -4.15% | [3] -2% | [4] 0.8% | [5] -10.3% | [6] -29.6%

CN(CC(=O)O)Cc1ccccc1
inactive: [1] 9.5% | [2] 19.4% | [3] 10.5% | [4] -13.9% | [5] 9.35% | [6] 3.3%

CN(C)C1CS(=O)(=O)C1c1ccccc1 (stereo unspecified)
inactive: [1] 19.6% | [2] 9% | [3] 7.1% | [4] -19.5% | [5] 8.3% | [6] 1.45%

O=[N+]([O-])c1ccc(NC(=S)Nc2ccc([N+](=O)[O-])cc2)cc1
inactive: [1] 5.05% | [2] -17.6% | [3] -1.1% | [4] -25.8% | [5] 5.7% | [6] 2.75%

CC(=O)NC1=C/C(=C/COC(C)=O)OC1=O
inactive: [1] 22.6% | [2] -9.9% | [3] 11.8% | [4] -57% | [5] 5.8% | [6] 8.75%

C[n+]1cccc2cc(Br)ccc21
inactive: [1] -5.3% | [2] -8.6% | [3] -13.2% | [4] 9.7% | [5] 11.6% | [6] -15.5%

CCCC(=O)Nc1ccccc1
inactive: [1] 18.1% | [2] -15.8% | [3] 8.75% | [4] 7% | [5] -4.75% | [6] 19.6%

COC1(OC)C(c2ccco2)C(C#N)(C#N)C1(OC)OC (stereo unspecified)
inactive: [1] -5.65% | [2] -1.95% | [3] -8.05% | [4] -38% | [5] -4.85% | [6] -0.9%

CCOc1ccc(NC(=O)Nc2cccc(Cl)c2C)cc1
inactive: [1] 0.45% | [2] 9.25% | [3] 11.4% | [4] -13.8% | [5] 9.85% | [6] -20.6%

COc1ccc2ncc(COC(C)=O)c(COC(C)=O)c2c1
inactive: [1] -10.9% | [2] -9.45% | [3] -7.8% | [4] 14.7% | [5] -12.4% | [6] -8.4%

O=C(/C=C/C=C/c1ccccc1)CCc1ccccc1
inactive: [1] 6.75% | [2] 17.2% | [3] 24.2% | [4] 30.6% | [5] 16.2% | [6] -29.4%

NCC(=O)N1CCCCC1
inactive: [1] 7.05% | [2] 9.75% | [3] 4.95% | [4] -8.15% | [5] -2.1% | [6] 7.7%

Cc1cc2c(=O)c3ccccc3oc2c(C#N)c1C
inactive: [1] 19.6% | [2] 8.25% | [3] 9.2% | [4] -15.4% | [5] 18.3% | [6] 16.9%

CCCCCn1c(=O)c2c(=O)[nH][nH]c2c2ccccc21
inactive: [1] -16.3% | [2] -7.9% | [3] -9.55% | [4] -69.6% | [5] -1.3% | [6] -22.5%

CCC(=O)c1cccc(-c2ccccc2)c1C
inactive: [1] 7% | [2] -13.5% | [3] -2.5% | [4] 4.25% | [5] 11.7% | [6] 11.5%

COC1OC(C(COC(=O)c2ccccc2)OC(=O)c2ccccc2)C(OC(=O)c2ccccc2)C1OS(C)(=O)=O (stereo unspecified)
inactive: [1] 5.35% | [2] -2.55% | [3] 28.8% | [4] 28.4% | [5] -0.1% | [6] 11.6%

CC(C)NC(=O)C1C2CCC(C2)C1C(=O)NC(C)C (stereo unspecified)
inactive: [1] 3.55% | [2] -1% | [3] 2.35% | [4] -28.4% | [5] -0.3% | [6] -7.25%

CSCCCNC(=O)NS(=O)(=O)c1ccc(C)cc1
inactive: [1] 6.55% | [2] -1.35% | [3] 8.95% | [4] 7.75% | [5] 6.6% | [6] 2.85%

CC(=O)Oc1cc(OC(C)=O)c(OC(C)=O)c2c1CCCC2
inactive: [1] 6.45% | [2] 14.8% | [3] 6.65% | [4] -91.1% | [5] 16.4% | [6] 56.7%

N#CCC(=O)Nc1ccccc1
inactive: [1] 37% | [2] 15.7% | [3] 5.8% | [4] -11.8% | [5] 6.25% | [6] 26.2%

Clc1ccc2nc[nH]c2c1
inactive: [1] 10.1% | [2] 10.1% | [3] 4.5% | [4] 0.7% | [5] 5.9% | [6] 18.2%

NC(=O)C1CC(O)CC(C(N)=O)O1 (stereo unspecified)
inactive: [1] -6.75% | [2] 8.3% | [3] -9.55% | [4] 3.4% | [5] -2.35% | [6] -23.9%
